aSyn 5UTR act: Activators working through SNCA 5'UTR binding (MLPCN); activity score, % (tested at 7.5 µM), hits read low; AID 1814; hit rate 7.1% among 300,000; alpha-synuclein 5'UTR reporter, activators screen; in the data active = activity score below about -60%
A number is an active result. These entries were drawn from the full list.

How did c1ccc(C2=NNC(c3ccccn3)=NN2)nc1 do in these assays?
aSyn 5UTR act: -118.0

How did COc1cc(-c2nc(-c3ccc(Br)o3)no2)cc(OC)c1OC do in these assays?
aSyn 5UTR act: -76.3

Results for CNc1sc(C(=O)c2ccc(F)cc2)c(N)c1-c1nc2ccccc2s1 ?
aSyn 5UTR act: -137

Results for COc1cccc(Nc2nc(-c3ccc(O)cc3)cs2)c1 ?
aSyn 5UTR act: -191

What do the screens show for `COc1ccc2c(c1)C(C)=CC(C)(C)N2S(=O)(=O)c1ccc(Br)cc1`?
aSyn 5UTR act: -86.1

How did COc1cc(/C=C2\OC(=O)c3c(OC)cccc32)ccc1O do in these assays?
aSyn 5UTR act: -172.2

How did O=C1CSC(c2ccc(F)cc2)N1c1nc2ccccc2s1 (stereo not given) do in these assays?
aSyn 5UTR act: -91

What do the screens show for `CCOC(=O)N1CCN(C(=O)CSCC(=O)Nc2nc(-c3ccc(C)cc3)cs2)CC1`?
aSyn 5UTR act: -85

What do the screens show for `CC(=O)Cn1cnc2sc(-c3ccccc3)cc2c1=O`?
aSyn 5UTR act: -175

How did COc1cc2c(cc1NC(=O)C(C)OC(=O)c1ccc(S(=O)(=O)Nc3ccccc3Cl)cc1)oc1ccccc12 (stereo not given) do in these assays?
aSyn 5UTR act: -115.5

Results for Cc1c(C(=O)NCCC2=CCCCC2)cccc1[N+](=O)[O-] ?
aSyn 5UTR act: -90

What do the screens show for `CCOC(=O)C1(Cc2cccc(OC)c2)CCCN(C(=O)CSC)C1` (stereo not given)?
aSyn 5UTR act: -97

How did COc1cc2c(cc1NC(=O)c1cccc(F)c1)CCCC2 do in these assays?
aSyn 5UTR act: -76

Results for O=C(Nc1ccccc1)OC1CC2CC1C1CCCC21 (stereo not given) ?
aSyn 5UTR act: -141

Results for Cc1cccc(NC(=O)c2ccc(N(C)C3CCCCC3)c([N+](=O)[O-])c2)n1 ?
aSyn 5UTR act: -64

What do the screens show for `CCOC(=O)c1sc(NC(=O)c2cccs2)cc1C`?
aSyn 5UTR act: -88

Results for Nc1n[nH]c(N)c1N=Nc1ccc(Cl)cc1 ?
aSyn 5UTR act: -130.9

How did O=C(NCCc1ccccc1)Nc1ccc(Cl)cc1 do in these assays?
aSyn 5UTR act: -178

What do the screens show for `CN(C(=O)c1cccc(N2C(=O)C3C4C=CC(C4)C3C2=O)c1)C1CCCCC1` (stereo not given)?
aSyn 5UTR act: -102

Results for CN=C(Nc1ccc(Cl)cc1)c1ccc(C(F)(F)F)cc1 ?
aSyn 5UTR act: -92

How did COc1ccc(NC(=O)Nc2ccc3nccnc3c2)cc1 do in these assays?
aSyn 5UTR act: -122.1

How did Cc1ccc(NC(=O)c2ccc(OC(=O)c3ccco3)cc2)cc1 do in these assays?
aSyn 5UTR act: -121.8

Results for CCCC(=O)N1CCN(c2nc3ccccc3s2)CC1 ?
aSyn 5UTR act: -104

What do the screens show for `O=C(COc1ccc2ccccc2c1)NC1CC1`?
aSyn 5UTR act: -128

How did CC(=O)C1=C(C)NC(SCC(=O)c2cc(Cl)ccc2Cl)=C(C#N)C1c1ccco1 (stereo not given) do in these assays?
aSyn 5UTR act: -129.6

Results for Cc1nc(-c2ccccc2)nc2[nH]ccc(=O)c12 ?
aSyn 5UTR act: -101

What do the screens show for `COc1cc(/C=N/n2cnnc2)ccc1OS(=O)(=O)c1ccccc1[N+](=O)[O-]`?
aSyn 5UTR act: -178

Results for COC(=O)c1ccc(NC(=S)Nc2ccccn2)cc1 ?
aSyn 5UTR act: -171

Results for CCOC(=O)c1cnc(Nc2nc3ccccc3o2)nc1CSc1nnc(C)s1 ?
aSyn 5UTR act: -86

Results for CCc1c(C)nc(SCC(=O)c2cccs2)c(C#N)c1C ?
aSyn 5UTR act: -269.3

How did CCN(CC)c1ccc(-n2cc3c(=O)n(C)c(=O)n(C)c3c2)cc1 do in these assays?
aSyn 5UTR act: -118

Results for O=C(Cc1ccccc1)c1nc2ccccc2s1 ?
aSyn 5UTR act: -215.7

How did O=C(/C=C/c1ccc(N2CCCCC2)c([N+](=O)[O-])c1)c1ccc(O)cc1 do in these assays?
aSyn 5UTR act: -463.5

Results for O=C(/C=C/c1cc(Br)ccc1F)Nc1cccnc1 ?
aSyn 5UTR act: -118

What do the screens show for `Cc1ccc2cc(NC(=O)c3ccc(C(C)(C)C)cc3)ccc2n1`?
aSyn 5UTR act: -63.2

What do the screens show for `CC(=O)c1cccc(NC(=O)N2CCCc3ccccc32)c1`?
aSyn 5UTR act: -130.9

How did CCCCN(CC)CCNC(=O)c1cc2c(=O)n(C)c3ccccc3c2s1 do in these assays?
aSyn 5UTR act: -67

How did CC1CCC(NC(=O)CCNC(=O)c2ccc(Br)cc2)CC1 (stereo not given) do in these assays?
aSyn 5UTR act: -71

Results for O=C(OCCC1Oc2cccnc2NC1=O)c1ccc([N+](=O)[O-])cc1 (stereo not given) ?
aSyn 5UTR act: inactive

What do the screens show for `O=C(CSc1nnc(-c2cccnc2)o1)Nc1ccc(Br)cc1`?
aSyn 5UTR act: -77

How did Cc1cccc(NCc2ccc(O)c3ncccc23)c1C do in these assays?
aSyn 5UTR act: inactive

How did COc1cccc(NC(=O)C2Cc3ccccc3CN2C(=O)c2ccco2)c1 (stereo not given) do in these assays?
aSyn 5UTR act: -94

Results for CC(=O)c1ccc(NC(=O)c2cccc(S(=O)(=O)N3CCN(C)CC3)c2)cc1 ?
aSyn 5UTR act: -112.3

How did COc1ccccc1C(=O)N/C(N)=N/c1nc2ccccc2o1 do in these assays?
aSyn 5UTR act: -70

What do the screens show for `CCOc1cc(C(=O)N/N=C/C(Br)=C/c2ccccc2)cc(OCC)c1OCC`?
aSyn 5UTR act: inactive

Results for O=C(Nc1cc2c(cc1C(=O)O)OCCCO2)c1ccc(C(F)(F)F)cc1 ?
aSyn 5UTR act: -94

Results for CCCOc1ccc(/C=N/Nc2ccccc2[N+](=O)[O-])c(O)c1 ?
aSyn 5UTR act: inactive
